The record followed here is ChEMBL document CHEMBL1157539, “Thousands of chemical starting points for antimalarial lead identification” (Nature, 2010).

Common to all, as to format: functional
Experiment [1] has as its system Plasmodium falciparum. Briefly: GSK_TCMDC: Inhibition of Plasmodium falciparum 3D7 in whole red blood cells, using parasite LDH activity as an index of growth. Test compounds present at 2uM.
Experiment [2] relates to Plasmodium falciparum. Briefly: GSK_TCMDC: Inhibition of Plasmodium falciparum Dd2 in whole red blood cells, using parasite LDH activity as an index of growth. Test compounds present at 2uM.
In the next experiment the test system is HepG2. Kind of experiment: GSK_TCMDC: Percent inhibition of human HepG2 cell line. Test compounds present at 10uM.

As a reminder, the Inhibition is the percentage by which the read-out fell short of the control. In the case of `COc1ccc(C2CC(=O)C3=C(C2)NC(C)=C(C(=O)OC(C)C)C3c2cccc(O)c2)cc1OC` (centres undefined), the Inhibition came out at 100% in the experiment on Plasmodium falciparum [1], 85% in the experiment on Plasmodium falciparum [2] and 0% in the experiment on HepG2.
As for `Cc1cccc2nc(-c3ccc(-c4ccc(CN5CCN(C6CCN(C)CC6)CC5)cc4)s3)[nH]c12.O=C(O)C(F)(F)F`, the Inhibition in the experiment on Plasmodium falciparum [1] is reported as 100%; in the experiment with Plasmodium falciparum [2], 100%; in the experiment with HepG2, 97%.
As for `Cc1cc2nc(-c3cccc(C(=O)NC4CCN(Cc5ccccc5)CC4)c3)[nH]c2cc1C`, the Inhibition in the experiment with Plasmodium falciparum [1] was found to be 100%; in the experiment with Plasmodium falciparum [2], 13%; with HepG2, 32%.
For `CNC(=O)Cc1ccc(C(=O)Nc2cccc(-c3cccc(-c4nc5cc(C(F)(F)F)ccc5[nH]4)c3)c2)cc1`, in that order: 95%, 37% and 40%.
For `CCc1ccc(CN2CCC(CNC(=O)c3cc(-c4ccccc4F)cs3)C2)cc1.O=C(O)C(F)(F)F` (centres undefined) the same measures were 100%, 3% and 29%.
Take `COc1ccc(CNc2nccc3ccc(-c4ccc(N)nc4)cc23)cc1.O=C(O)C(F)(F)F`: the Inhibition was 93% in the experiment with Plasmodium falciparum [1], 49% in the experiment with Plasmodium falciparum [2] and 7% in the experiment on HepG2.
For `COc1cc(OC)nc(-c2cccc(NC(=O)c3ccc4c(=O)n(CCN5CCCCC5)cnc4c3)c2)n1`, in that order: 100%, 86% and 11%.
For `COc1ccc(OC)c2c1CCN(CCN1CCC(C(=O)Nc3ccc(C(=O)Nc4ccc(Cl)cc4)cc3)CC1)C2`, in that order: 100%, 100% and 25%.
Take `CCN(CC)CCCNc1ncc2c(-c3ccc(NC(=O)Nc4cc(C(F)(F)F)ccc4F)c(F)c3)nn(C)c2n1.O=C(O)C(F)(F)F`: the Inhibition came out at 94% in the experiment on Plasmodium falciparum [1], 68% in the experiment on Plasmodium falciparum [2] and 100% with HepG2.
On to `Br.Oc1ccccc1CCNCC1CCc2ccccc2C1` (centres undefined), for which the Inhibition was 98% with Plasmodium falciparum [1], 98% with Plasmodium falciparum [2] and 37% with HepG2.
For `CNC(=O)/C=C/c1cc(NC(=O)Nc2cc(C)nc3c(F)cccc23)ccc1OC`, the Inhibition in the experiment on Plasmodium falciparum [1] is 98%; with Plasmodium falciparum [2], 70%; with HepG2, 0%.
In the case of `COc1ccc(C(=O)C2CCN(CCCCNC(=O)c3ccc(NC(=O)c4ccc(Cl)cc4)cc3)CC2)c(OC)c1`, the Inhibition was 98% with Plasmodium falciparum [1], 13% in the experiment on Plasmodium falciparum [2] and 47% in the experiment with HepG2.
On to `CCN(CC)/C(=N/C(=N)Nc1ccc(Cl)cc1)NCCCCCCCCN/C(=N\C(=N)Nc1ccc(Cl)cc1)N(CC)CC`, for which the Inhibition came to 99% with Plasmodium falciparum [1], 94% in the experiment with Plasmodium falciparum [2] and 10% in the experiment on HepG2.
For `Cn1ccc(C(=O)Nc2ccc3c(c2)CN(Cc2ccc(N4CCCC4)o2)CCC3)n1.O=CO`, in that order: 80%, 72% and 19%.
For `COc1ccc(Cc2c(C)nc3nc(N)nc(N)c3c2C)cc1.Cl` the same measures were 93%, 2% and 61%.
For `CC(C)CNC(=O)CN1C(=O)C(c2ccccc2)(c2ccccc2)N=C1N` the same measures were 94%, 46% and 15%.
As for `CCC(C)c1ccc(O)c(NC(=O)c2cncc(Br)c2)c1` (centres undefined), the Inhibition in the experiment on Plasmodium falciparum [1] is given as 100%; with Plasmodium falciparum [2], 16%; in the experiment with HepG2, 0%.
`Cc1cc(N)ncc1-c1ccc(NC(=O)Nc2cc(C(F)(F)F)ccc2F)cc1.O=C(O)C(F)(F)F`: the Inhibition in the experiment with Plasmodium falciparum [1] turned out to be 100%; in the experiment on Plasmodium falciparum [2] it was 23%; with HepG2 it was 15%.
For `CCN(CC)c1nc(N)c2c(N)nc3c(c2c1C#N)C(=O)CN3Cc1ccccc1`, in that order: 96%, 96% and 26%.
For `O=C(Nc1ccccc1)N(Cc1cccc(-c2cccc(CNCCc3ccccc3)c2)c1)C1CCN(Cc2ccccc2)CC1.O=C(O)C(F)(F)F` the same measures were 100%, 87% and 100%.
As for `Br.CC1(C)NC(N)=NC(=N)N1OCCCNC(=O)c1ccc([N+](=O)[O-])cc1`, the Inhibition was found to be 92% in the experiment on Plasmodium falciparum [1], 97% in the experiment with Plasmodium falciparum [2] and 57% with HepG2.
On to `CC(=O)N(C)c1ccc(C(=O)Nc2cccc(-c3cccc(-c4nc5cc(C(F)(F)F)ccc5[nH]4)c3)c2)cc1`, for which the Inhibition in the experiment with Plasmodium falciparum [1] is recorded as 96%; with Plasmodium falciparum [2], 29%; with HepG2, 31%.
For the compound `Cc1cc2nc(-c3cc(Br)ccc3O)c(-c3cc(Br)ccc3O)nc2cc1C`, the Inhibition with Plasmodium falciparum [1] amounted to 96%; with Plasmodium falciparum [2], 12%; in the experiment with HepG2, 2%.
For `Br.CC(=O)Nc1nc(C)c(-c2csc(Nc3ccc(Cl)cc3)n2)s1`, in that order: 96%, 93% and 14%.
For `COc1ccc(CN2CCN(CCCCNC(=O)c3ccc(NC(=O)c4ccc(Cl)cc4)cc3)CC2)c(OC)c1`, in that order: 94%, 0% and 25%.
For `Cc1cccc2nc(-c3cccc(-c4cccc(NC(=O)COc5ccccc5C(N)=O)c4)c3)[nH]c12` the same measures were 100%, 88% and 22%.
Regarding `O=C(/C=C/c1ccc(Cl)c(Cl)c1)N1CCC(CN2CCC(Cc3nc4ccccc4[nH]3)CC2)CC1`, the Inhibition in the experiment with Plasmodium falciparum [1] is 100%; in the experiment with Plasmodium falciparum [2] it was 95%; with HepG2, 34%.
Consider `O=C(NCCN1CCCc2ccccc21)C1CCN(c2nc(-c3ccc(Cl)cc3)no2)CC1`, for which the figures for the Inhibition in the experiment with Plasmodium falciparum [1], in the experiment on Plasmodium falciparum [2] and in the experiment with HepG2 were 86%, 62% and 11%, respectively.
For `N=C(N)NN=CC(=O)Nc1ccc(Cl)c(C(F)(F)F)c1` the same measures were 100%, 0% and 0%.
For `COc1ccc(Nc2ncc3c(-c4cccc(NC(=O)CC(C)C)c4)c[nH]c3n2)cc1OC`, in that order: 100%, 71% and 37%.
For `CC(C)(C)c1ccc(CNC(=O)/C=C/c2ccc(-c3nc4cc(C(C)(C)C)ccc4[nH]3)cc2)cc1` the same measures were 100%, 66% and 35%.
Regarding `CCCCCCN(C(=O)OCc1ccccc1)C1CCN(C(=O)OC(C)(C)C)CC1C(=O)OCC` (centres undefined), the figures for the Inhibition in the experiment on Plasmodium falciparum [1], in the experiment with Plasmodium falciparum [2] and with HepG2 were 96%, 96% and 9%, respectively.
For the compound `CCCN1CCC(c2c[nH]c3ccc(NC(=O)Nc4cccc(Cl)c4Cl)cc23)CC1`, the results for the Inhibition with Plasmodium falciparum [1], with Plasmodium falciparum [2] and in the experiment with HepG2 were 100%, 17% and 30%, respectively.
For `CCCC1N=C(N)N=C(N)N1c1cccc(C(F)(F)F)c1.Cl` (centres undefined), in that order: 95%, 7% and 22%.
Consider `CN1CCCN(Cc2cccc(-c3cccc(NC(=O)c4cccc(Cl)c4)c3)c2)CC1.O=C(O)C(F)(F)F`, for which the figures for the Inhibition in the experiment on Plasmodium falciparum [1], with Plasmodium falciparum [2] and in the experiment on HepG2 were 96%, 20% and 17%, respectively.
For `O=C(O)C(F)(F)F.OCCN1CCN(Cc2ccc(-c3ccc(-c4nc5ccccc5[nH]4)cc3)cc2)CC1` the same measures were 100%, 58% and 6%.
For `Cc1[nH]c(C)c(-c2ccc(OCc3ccc(F)cc3)nc2)c(=O)c1Br`, in that order: 97%, 97% and 41%.
For `O=C(O)C(F)(F)F.OCC1CCN(Cc2ccc(-c3cccc(-c4nc5ccccc5[nH]4)c3)cc2)CC1`, in that order: 100%, 6% and 21%.
For `CCNC(=O)Nc1ccc(-c2ccc(-c3nc4cccc(C)c4[nH]3)s2)cc1`, the Inhibition was 96% in the experiment with Plasmodium falciparum [1], 13% in the experiment with Plasmodium falciparum [2] and 18% in the experiment on HepG2.
For `CCNCc1cccc(-c2ccc3ccnc(N)c3c2)c1`, in that order: 100%, 98% and 17%.
For `Cc1ccc(Nc2cc(C)nn2-c2nc(C)cc(O)n2)cc1`, in that order: 97%, 95% and 54%.
Take `CCN1CCC(N(Cc2ccc(-c3ccc(C(F)(F)F)cc3)cc2)C(=O)Cn2c(CCc3cccc(F)c3F)cc(=O)c3c2CCCC3)CC1.O=C(O)C(O)C(O)C(=O)O`: the Inhibition in the experiment with Plasmodium falciparum [1] was determined as 100%; with Plasmodium falciparum [2], 96%; with HepG2 it was 55%.
For `CC1(C)CC(NCCCCCCCOc2ccc(OCc3ccccc3)cc2)CC(C)(C)N1.Cl` the same measures were 100%, 73% and 99%.
For `O=C(Nc1cccc(C(F)(F)F)c1)NC1CCN(c2ccnc3cc(Cl)ccc23)CC1.O=C(O)C(F)(F)F`, in that order: 100%, 47% and 13%.
For `O=C(Nc1ccc(OC2CCN(Cc3ccc(F)cc3)C2)cc1)c1ccco1.O=C(O)C(F)(F)F` (centres undefined) the same measures were 88%, 69% and 0%.
With `O=C(NCC1CCN(Cc2cccc(C(F)(F)F)c2)C1)c1cc(-c2cccc(C(F)(F)F)c2)cs1.O=C(O)C(F)(F)F` (centres undefined), the Inhibition in the experiment with Plasmodium falciparum [1] came to 100%; in the experiment with Plasmodium falciparum [2], 74%; in the experiment on HepG2, 35%.
On to `N[C@@H](Cc1ccc(O)cc1)C(=O)NC(c1ccccc1)c1c(O)ccc2ccccc12.O=C(O)C(F)(F)F` (some centres undefined), for which the results for the Inhibition with Plasmodium falciparum [1], with Plasmodium falciparum [2] and in the experiment with HepG2 were 95%, 95% and 6%, respectively.
On to `COc1ccc(C(C(=O)NC2CCN(C[C@H](O)c3ccnc4ccc(OC)cc34)CC2)N2CCN(c3ccc([N+](=O)[O-])cc3)CC2)cc1` (some centres undefined), for which the Inhibition with Plasmodium falciparum [1] was 99%; with Plasmodium falciparum [2], 80%; with HepG2, 17%.
For `COc1ccc(C2C(C(=O)Nc3ccc4c(c3)OCO4)c3cc(OC)c(OC)cc3C(=O)N2C)cc1` (centres undefined) the same measures were 89%, 54% and 12%.
For `CC1=C(C(=O)Nc2cc3cn[nH]c3cc2F)C(c2ccc(Cl)c(NS(C)(=O)=O)c2)CC(=O)N1` (centres undefined), in that order: 88%, 98% and 2%.
For `COc1ccc(C(=O)Nc2ccc3nc(N4CCCCC4)cc(C)c3c2)cc1OC`, in that order: 92%, 7% and 15%.
For `Cc1cccc2nc(-c3ccc(-c4ccc(NC(=O)NCc5ccc(F)cc5)cc4)cc3)[nH]c12`, the Inhibition in the experiment with Plasmodium falciparum [1] amounted to 100%; in the experiment on Plasmodium falciparum [2], 99%; in the experiment with HepG2 it was 70%.
`O=C(N[C@@H](Cc1ccccc1)[C@H](O)CNC1CCCCC1)c1cc(C2CCCC2)cc(N2CCCC2=O)c1`: the Inhibition with Plasmodium falciparum [1] is 100%; in the experiment on Plasmodium falciparum [2], 98%; with HepG2, 17%.
For `O=C(/C=C/c1ccc(Cl)c(Cl)c1)NCCCCCN1CCC(NC(=O)Nc2cc(Cl)ccc2Cl)CC1`, in that order: 99%, 31% and 99%.
For `Nc1nccc2ccc(-c3cccc(O)c3)cc12` the same measures were 95%, 71% and 43%.
As for `Cc1ccc(NC(=N)Nc2ncccc2OCc2c(F)cccc2Cl)cc1`, the results for the Inhibition in the experiment with Plasmodium falciparum [1], with Plasmodium falciparum [2] and in the experiment with HepG2 were 86%, 54% and 78%, respectively.
For `O=C(NCC(CCCN1CCC(c2c[nH]c3ccccc23)CC1)c1ccccc1)Nc1ccc(Cl)c(Cl)c1` (centres undefined) the same measures were 100%, 64% and 38%.
For `CC(C)CNC(=O)c1cncc(-c2ccc(CNCCCc3ccccc3)cc2)c1.O=C(O)C(F)(F)F` the same measures were 100%, 73% and 28%.
